Consider 40 sequences from the OligoGym collection.
Note: reference of the scale not given here.

One test deals with BEST2. Nature of the test: pooled miR-30 sensor sort-seq; sequence = guide strand. The note with it: shRNA.
AAGCGCTTGAACACCGCGGTGC came in with a sensor-assay potency score (higher = more potent) of 0.183.

Turning to TGGAACTGCATGTCTTCTTTGG, the sensor-assay potency score (higher = more potent) was -0.925.

TTAAGGGCGCTGTTGTCGCGGA: the sensor-assay potency score (higher = more potent) was -1.06.

The target in the next test is BIRC8. The description is as above. The note with it: shRNA.
Regarding TTGTTAACGGAGTACATCCATG, the sensor-assay potency score (higher = more potent) is -1.22.

TAGATCTGCAACAAGAACCTCA: the sensor-assay potency score (higher = more potent) turned out to be 0.199.

Sequence TCTTCTAGCAGATATTTGCAAC returned a sensor-assay potency score (higher = more potent) of -1.19.

Take TCGTATAGCTTCTTGTAGCATA: the sensor-assay potency score (higher = more potent) is -0.43.

In turn, TTGCTTGAAATCAATAACCGCG had a sensor-assay potency score (higher = more potent) of 0.0701.

As for TTTCTGTAGTGTCTTTCTGAGC, the sensor-assay potency score (higher = more potent) was -1.49.

As to TTGAAATCAATAACCGCGCTGC, the sensor-assay potency score (higher = more potent) was 1.02.

Sequence TGCAACAAGAACCTCAAGCGTT yielded a sensor-assay potency score (higher = more potent) of -0.815.

The sequence TAGTTTGTACCAGAGCTCCCTC came in with a sensor-assay potency score (higher = more potent) of -0.717.

Take TTTACAAAGCTTCTCCTCTTGC: the sensor-assay potency score (higher = more potent) is -0.189.

The sequence TTCTTTTAGTTAGTGATGGTGT showed a sensor-assay potency score (higher = more potent) of 0.0164.

As for TTTCTTGGTAGTTTGTACCAGA, the sensor-assay potency score (higher = more potent) was -0.312.

The target in another test is BMPR1B. The test is described as above. The conditions noted are these: shRNA.
TTACATTCGTTCCTTTCTGTGC showed a sensor-assay potency score (higher = more potent) of -0.864.

TATTGTTGACTGAGTCTTCTGG showed a sensor-assay potency score (higher = more potent) of 0.00108.

With TTTCACCATCTGAATCTGCTTA, the sensor-assay potency score (higher = more potent) was -0.0649.

As to TTGAGTACTAAAGATTTCTGTG, the sensor-assay potency score (higher = more potent) worked out at 0.176.

TTGTTGACTGAGTCTTCTGGAC registered a sensor-assay potency score (higher = more potent) of -0.721.

Regarding ATTTCTGTCTCTCTGAACCAGC, the sensor-assay potency score (higher = more potent) was -0.623.

In turn, TATTACATTCGTTCCTTTCTGT showed a sensor-assay potency score (higher = more potent) of 0.878.

For TATTCTTCCACTATACCTCCTG, the sensor-assay potency score (higher = more potent) turned out to be 0.554.

With TCGTGAAACAATATCCGTCTGT, the sensor-assay potency score (higher = more potent) was -0.0353.

As for TAGGTCATGATAAGGAAGCTGG, the sensor-assay potency score (higher = more potent) was -0.2.

Take TCATCGTGAAACAATATCCGTC: the sensor-assay potency score (higher = more potent) is -0.268.

Take TAGGTCTTTATTACATTCGTTC: the sensor-assay potency score (higher = more potent) was -0.881.

Regarding TGATATATTTCTGTCTCTCTGA, the sensor-assay potency score (higher = more potent) was found to be 0.214.

Consider TCTGTCTCTCTGAACCAGCTGG, for which the sensor-assay potency score (higher = more potent) is -0.359.

The sequence TTTTACTTTTCAGATCTCGATG came in with a sensor-assay potency score (higher = more potent) of -0.74.

On to TTGATCTTCTTTGATGAGGAAT, for which the sensor-assay potency score (higher = more potent) was -1.13.

Turning to TTGATGCACACAATCTCCCTCA, the sensor-assay potency score (higher = more potent) is -0.279.

On to TCATCCTCTTCTATCATCGTGA, for which the sensor-assay potency score (higher = more potent) is 0.152.

For TCTGTGATTAGGTACAACTGGG, the sensor-assay potency score (higher = more potent) turned out to be 0.0109.

On to TTCACCATCTGAATCTGCTTAG, for which the sensor-assay potency score (higher = more potent) was -0.315.

Sequence TTCTGTTCAAGCTCTCGTCCAA displayed a sensor-assay potency score (higher = more potent) of -0.142.

Another test has as its target BOLA1. The description is as above. The note with it: shRNA.
In the case of TAGTGAGTGATTCTTCTCTTTT, the sensor-assay potency score (higher = more potent) is -0.956.

Regarding TTCTTGTTCCCACCCAGGCATG, the sensor-assay potency score (higher = more potent) was -1.63.

With TGATTCTTCTCTTTTCTCGGGT, the sensor-assay potency score (higher = more potent) was 0.0423.

TCTCGTTGCGAAGCTCTAGCAC returned a sensor-assay potency score (higher = more potent) of -0.674.
